CCHFV vOTU inh: CCHFV vOTU protease inhibition. 370,000 compounds, 0.55% hits. inhibition, % at 11.5 µM. Pep-AMC fluorescence. AID 651958; also: 0% = vehicle wells with enzyme and 100% = no enzyme wells
GDH-TPI counter: inhibits GDH-TPI coupling enzymes, artifact for Mtb FBA screen; inhibition, % at 4.8 µM; GDH-TPI coupled enzyme counterscreen, NADH absorbance; 360,000 compounds, 1.2% hits; AID 588335;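 also: 0% = DMSO wells and 100% = wells lacking the enzyme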
FBA Mtb inh: inhibits M. tuberculosis FBA enzyme. purified M. tuberculosis FBA, fluorescence read-out. inhibition, % at 1 µM. 360,000 compounds, 2.3% hits; in the data active = inhibition above about 27%;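 also: 0% = vehicle and 100% = reference inhibitor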
Target sequence (P9WQA3 whole entry, looked up): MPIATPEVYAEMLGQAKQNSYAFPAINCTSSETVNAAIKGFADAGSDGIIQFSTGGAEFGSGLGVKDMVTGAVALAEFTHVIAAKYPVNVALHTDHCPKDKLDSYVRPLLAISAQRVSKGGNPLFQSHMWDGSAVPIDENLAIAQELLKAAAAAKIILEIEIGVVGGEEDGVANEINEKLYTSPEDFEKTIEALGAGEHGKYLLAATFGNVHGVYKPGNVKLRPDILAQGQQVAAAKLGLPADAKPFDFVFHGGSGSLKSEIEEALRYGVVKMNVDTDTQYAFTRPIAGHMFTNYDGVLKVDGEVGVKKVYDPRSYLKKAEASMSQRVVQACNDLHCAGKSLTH
RecA splice inh: blocks M. tuberculosis RecA intein splicing; P9WHJ3; cell-free RecA intein splicing, fluorescence; inhibition, % (test concentration not listed); 290,000 compounds, 0.75% hits; in the data active = inhibition above about 30%;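 also: 0% = vehicle wells and 100% = reference inhibitor control wells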
GFP chromophore: counter-screen: blocks GFP chromophore formation. shares compounds with RecA splice inh. cell-free GFP chromophore formation, fluorescence. EC50, µM. 2,100 compounds, 83% hits. AID 434968; call rule not given here
Numbers without * were called inactive. The list is not random: actives were taken first. Their share in the collection is about 4.2%. Rule as the data show it, unless noted: active = inhibition above about 30%; inactive = the rest.

Results for COc1cc(/C=C2\C(=O)N(CCC#N)N=C2C)ccc1OCC(=O)Nc1ccccc1 ?
CCHFV vOTU inh: 17.8; GDH-TPI counter: 0.0; FBA Mtb inh: -1.3; RecA splice inh: 78.9*; GFP chromophore: 5.61*

What do the screens show for `CC1=NN(CCC#N)C(=O)/C1=C/c1ccc(N(C)C)cc1`?
CCHFV vOTU inh: 3.6; GDH-TPI counter: 2.4; FBA Mtb inh: -25.7; RecA splice inh: 48.2*; GFP chromophore: 10.7*

Results for CCOc1cc(OCC)cc(C(=O)N2CCC[C@H]2C(=O)N2CCC[C@H]2C(=O)N(C)Cc2ccccc2)c1 ?
CCHFV vOTU inh: -2.9

What do the screens show for `C[C@@H]1CN([C@H](C)CO)C(=O)c2cc(-c3ccccc3)cnc2O[C@@H]1CN(C)C(=O)C1CCOCC1`?
CCHFV vOTU inh: 3.5; GDH-TPI counter: 0.0; FBA Mtb inh: 4.5

Results for O=C(Nc1ccn(CCCN2CCC(N3CCOCC3)CC2)c(=O)n1)OCc1ccccc1 ?
CCHFV vOTU inh: -9.2; GDH-TPI counter: 0.5; FBA Mtb inh: -3.8

Results for COC(=O)c1ccccc1S(=O)(=O)N1CCC(NC(=O)c2ccccc2)CC1 ?
CCHFV vOTU inh: -3.8; GDH-TPI counter: 0.7; FBA Mtb inh: 2.2; RecA splice inh: 45.3*; GFP chromophore: >38

How did Cc1cc(/C(N)=N/OC(=O)Nc2ccc(Cl)cc2)no1 do in these assays?
CCHFV vOTU inh: -0.7; GDH-TPI counter: -0.8; FBA Mtb inh: -0.2; RecA splice inh: 1.0

How did CS/C(=C/[N+](=O)[O-])Nc1cccc2c1C(C)CC2(C)C (centres undefined) do in these assays?
CCHFV vOTU inh: -3.8; GDH-TPI counter: 15.5; FBA Mtb inh: -5.0; RecA splice inh: 66.7*; GFP chromophore: 37.8*

Results for O=C(CCn1nnc(-c2cccs2)n1)NCc1cccs1 ?
CCHFV vOTU inh: 5.0

Results for C=CCc1cccc(C=Nc2c[nH]c(=O)[nH]c2=O)c1O ?
CCHFV vOTU inh: -11.7; GDH-TPI counter: 7.5; FBA Mtb inh: 1.2; GFP chromophore: >38

What do the screens show for `O=c1[nH]c(=O)n(Cc2ccc(F)cc2)c(O)c1C=NCCCn1ccnc1`?
CCHFV vOTU inh: 10.7; GDH-TPI counter: -5.7; FBA Mtb inh: 4.8; RecA splice inh: -1.0

Results for CCOC(=O)c1c(CC(C)C)csc1NC(=O)CCl ?
CCHFV vOTU inh: 24.0; GDH-TPI counter: 2.5; FBA Mtb inh: -7.0; RecA splice inh: 51.7*; GFP chromophore: >38

How did CC(=O)Oc1ccc2c(=O)oc(-c3ccccc3C)nc2c1 do in these assays?
CCHFV vOTU inh: 8.2; GDH-TPI counter: -1.1; FBA Mtb inh: -1.9; RecA splice inh: 33.2*; GFP chromophore: >38

Results for COc1cc(OC)c(NC(=O)c2ccco2)cc1Cl ?
CCHFV vOTU inh: -2.2; GDH-TPI counter: 14.0; FBA Mtb inh: 1.4; RecA splice inh: 5.7

How did CC(CCc1ccccc1)NC(=O)COC(=O)c1ccc(S(C)(=O)=O)c([N+](=O)[O-])c1 (centres undefined) do in these assays?
CCHFV vOTU inh: 7.6; GDH-TPI counter: -0.3; FBA Mtb inh: 1.7; RecA splice inh: 55.4*; GFP chromophore: 31.9*

Results for OCCCc1nc2n(n1)C(c1cccs1)C=C(c1ccccc1)N2 (centres undefined) ?
RecA splice inh: inactive

Results for CCC1CCCCN1S(=O)(=O)c1ccc(NC(=O)c2nc(S(C)(=O)=O)ncc2Cl)cc1 (centres undefined) ?
CCHFV vOTU inh: 27.9; GDH-TPI counter: 0.9; FBA Mtb inh: 4.8; RecA splice inh: 96.6*; GFP chromophore: 1.26*

Results for CC(C)c1[nH]nc2c1C(c1cccs1)C(C#N)=C(N)O2 (centres undefined) ?
CCHFV vOTU inh: 8.0; GDH-TPI counter: -9.6; FBA Mtb inh: -2.0; RecA splice inh: 62.3*; GFP chromophore: 28.3*

Results for Cc1ccc([C@H]2N[C@]3(CCCN(Cc4ccc(C(F)(F)F)cc4)C3=O)[C@H]3C(=O)N(C)C(=O)[C@@H]23)cc1 ?
CCHFV vOTU inh: 0.1; GDH-TPI counter: 0.5; FBA Mtb inh: 0.1

What do the screens show for `CCOC(=O)c1sc(=NC(=O)c2ccccc2Br)n(C)c1C`?
CCHFV vOTU inh: 15.6; GDH-TPI counter: 20.5; FBA Mtb inh: 0.7; RecA splice inh: 5.1

How did CC(C)CCn1c(Sc2nc3ccccc3o2)nc2c1c(=O)[nH]c(=O)n2C do in these assays?
CCHFV vOTU inh: -12.8; GDH-TPI counter: -4.4; FBA Mtb inh: -1.7; RecA splice inh: 31.1*; GFP chromophore: 5.03*

How did CC(=O)NC(c1cccc([N+](=O)[O-])c1)c1c(OC(C)=O)ccc2ccccc12 (centres undefined) do in these assays?
CCHFV vOTU inh: 7.9; GDH-TPI counter: 7.5; FBA Mtb inh: 3.9; RecA splice inh: 7.2

How did O=C(Oc1ccc(Br)cc1)C1CC(=O)N(c2ccc(F)cc2)C1 (centres undefined) do in these assays?
CCHFV vOTU inh: -8.1; GDH-TPI counter: 3.3; FBA Mtb inh: 2.2; RecA splice inh: 37.0*; GFP chromophore: 35*

Results for O=C(COc1ccc2c3c(c(=O)oc2c1)CCC3)NCCCN1CCCC1=O ?
CCHFV vOTU inh: -8.3; GDH-TPI counter: 16.2; FBA Mtb inh: 16.7; RecA splice inh: -2.7

What do the screens show for `Cn1c(=O)c2nc(NCc3ccccc3)sc2n(C)c1=O`?
CCHFV vOTU inh: 7.6; GDH-TPI counter: 5.6; FBA Mtb inh: -1.2

Results for CCCCC(=O)NC(c1cccc([N+](=O)[O-])c1)c1c(OC(C)=O)ccc2ccccc12 (centres undefined) ?
CCHFV vOTU inh: -4.4; GDH-TPI counter: -3.8; FBA Mtb inh: -1.3; RecA splice inh: 34.6*; GFP chromophore: >38

What do the screens show for `N#CC1=C(N)Oc2n[nH]c(-c3cccs3)c2C1c1cccnc1` (centres undefined)?
CCHFV vOTU inh: -0.2; GDH-TPI counter: 3.5; FBA Mtb inh: -2.6; RecA splice inh: 68.9*; GFP chromophore: >38

Results for COc1ccc(S(=O)(=O)N2CCC(Cc3ccccc3)CC2)cc1NC(C)=O ?
CCHFV vOTU inh: -9.3; GDH-TPI counter: -3.4; FBA Mtb inh: 0.2; RecA splice inh: -2.0

How did O=[N+]([O-])c1ccc2nc(Cl)nc(-c3ccccc3)c2c1 do in these assays?
CCHFV vOTU inh: 1.5; GDH-TPI counter: 9.6; FBA Mtb inh: -1.8; RecA splice inh: 46.7*; GFP chromophore: >38

How did CCc1ccc(CN(C)CC(=O)Nc2ccc(S(=O)(=O)N3CCOCC3)cc2)cc1 do in these assays?
CCHFV vOTU inh: -6.1; GDH-TPI counter: 4.6; FBA Mtb inh: -1.0

What do the screens show for `C[C@H](CO)N1C[C@H](C)[C@H](CN(C)S(=O)(=O)c2cccc(C#N)c2)OCc2cnnn2CCCC1=O`?
CCHFV vOTU inh: 17.3; GDH-TPI counter: -4.1; FBA Mtb inh: 0.8

What do the screens show for `O=C(O)CC/C(=C\c1ccc(N2CCOCC2)c([N+](=O)[O-])c1)c1nc2ccccc2s1`?
CCHFV vOTU inh: 25.8; GDH-TPI counter: 24.6; FBA Mtb inh: -6.1; RecA splice inh: 16.7
